Measured values from PubChem BioAssay AID1159580 (chemical genetic matrix, 2015).
Where “and” joins values, the source holds several entries; their conditions need not be identical. Equal entries are not always repeated. Out of some 5,500 compounds screened, about 2,000 (36%) were called active. Another 18% or so got no clear call; they are omitted. No stated cut-off is given here; in the data, active means normalized growth mostly below about 0.91 (no sharp cut-off); inconclusive means no clear call, values can overlap the other calls; inactive means mostly above about 0.92. Some of the results follow. More than one record can exist for a structure, and the calls need not agree.

Test: chemical genetic growth profiling, strain panel (AID 1159580);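 further: tested at 20 µM; growth read once vehicle control cultures reached saturation at 30 °C; 1 = growth at the plate median or of vehicle wells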
Details: S. cerevisiae deletion strains, growth OD
[1] = locus YAL013W, strain DEP1, stronger effect = lower value
[2] = locus YAL040C, strain CLN3, stronger effect = lower value
[3] = locus YCL061C, strain MRC1 (second series), stronger effect = lower value
[4] = locus YDR363W, strain ESC2, stronger effect = lower value
[5] = locus YER002W, strain NOP16, stronger effect = lower value
[6] = locus YGR078C, strain PAC10, stronger effect = lower value
[7] = locus YGR229C, strain SMI1, stronger effect = lower value
[8] = locus YJR075W, strain HOC1, stronger effect = lower value
[9] = locus YMR263W, strain SAP30, stronger effect = lower value
[10] = locus YNL153C, strain GIM3, stronger effect = lower value
[11] = locus YNL175C, strain NOP13, stronger effect = lower value
[12] = locus YNL197C, strain WHI3, stronger effect = lower value
[13] = locus YNL224C, strain SQS1, stronger effect = lower value
[14] = locus YNL322C, strain KRE1, stronger effect = lower value
[15] = locus YOR083W, strain WHI5 (second series), stronger effect = lower value
[16] = locus YPL055C, strain LGE1, stronger effect = lower value
[17] = locus YAL021C, strain ccr4, stronger effect = lower value
[18] = locus YAL026C, strain drs2, stronger effect = lower value
[19] = locus YAL030W, strain snc1, stronger effect = lower value
[20] = locus YBL061C, strain skt5, stronger effect = lower value
[21] = locus YBR009C, strain hhf1, stronger effect = lower value
[22] = locus YBR023C, strain chs3, stronger effect = lower value
[23] = locus YBR171W, strain sec66, stronger effect = lower value
[24] = locus YBR231C, strain swc5, stronger effect = lower value
[25] = locus YBR279W, strain paf1, stronger effect = lower value
[26] = locus YCL011C, strain gbp2, stronger effect = lower value
[27] = locus YCL016C, strain dcc1, stronger effect = lower value
[28] = locus YCL061C, strain MRC1, stronger effect = lower value
[29] = locus YCL069W, strain vba3, stronger effect = lower value
[30] = locus YCR088W, strain abp1, stronger effect = lower value
[31] = locus YDL005C, strain med2, stronger effect = lower value
[32] = locus YDL040C, strain nat1, stronger effect = lower value
[33] = locus YDR001C, strain nth1, stronger effect = lower value
[34] = locus YDR069C, strain doa4, stronger effect = lower value
[35] = locus YDR137W, strain rgp1, stronger effect = lower value
[36] = locus YDR159W, strain sac3, stronger effect = lower value
[37] = locus YDR297W, strain sur2, stronger effect = lower value
[38] = locus YDR334W, strain swr1, stronger effect = lower value
[39] = locus YDR335W, strain msn5, stronger effect = lower value
[40] = locus YDR392W, strain spt3, stronger effect = lower value
[41] = locus YEL003W, strain gim4, stronger effect = lower value
[42] = locus YEL037C, strain rad23, stronger effect = lower value
[43] = locus YEL061C, strain CIN8 (second series), stronger effect = lower value
[44] = locus YER015W, strain faa2, stronger effect = lower value
[45] = locus YER016W, strain bim1, stronger effect = lower value
[46] = locus YER111C, strain swi4, stronger effect = lower value
[47] = locus YER155C, strain BEM2 (second series), stronger effect = lower value
[48] = locus YFR010W, strain ubp6, stronger effect = lower value
[49] = locus YGL167C, strain pmr1, stronger effect = lower value
[50] = locus YGL173C, strain kem1, stronger effect = lower value
[51] = locus YGL227W, strain vid30, stronger effect = lower value
[52] = locus YGL240W, strain doc1, stronger effect = lower value
[53] = locus YGL253W, strain hxk2, stronger effect = lower value
[54] = locus YHR013C, strain ard1, stronger effect = lower value
[55] = locus YHR027C, strain rpn1, stronger effect = lower value
[56] = locus YHR030C, strain SLT2, stronger effect = lower value
[57] = locus YHR079C, strain IRE1, stronger effect = lower value
[58] = locus YHR142W, strain chs7, stronger effect = lower value
[59] = locus YJL092W, strain hpr5, stronger effect = lower value
[60] = locus YJL095W, strain BCK1 (second series), stronger effect = lower value
[61] = locus YJL095W, strain BCK1, stronger effect = lower value
[62] = locus YJL115W, strain asf1, stronger effect = lower value
[63] = locus YJL129C, strain trk1, stronger effect = lower value
[64] = locus YJL154C, strain vps35, stronger effect = lower value
[65] = locus YJL164C, strain tpk1, stronger effect = lower value
[66] = locus YJL166W, strain qcr8, stronger effect = lower value
[67] = locus YJL187C, strain SWE1, stronger effect = lower value
[68] = locus YJR066W, strain TOR1, stronger effect = lower value
[69] = locus YKL160W, strain elf1, stronger effect = lower value
[70] = locus YKR026C, strain gcn3, stronger effect = lower value
[71] = locus YKR091W, strain srl3, stronger effect = lower value
[72] = locus YLL001W, strain dnm1, stronger effect = lower value
[73] = locus YLL026W, stronger effect = lower value
[74] = locus YLL041C, strain sdh2, stronger effect = lower value
[75] = locus YLR027C, strain aat2, stronger effect = lower value
[76] = locus YLR113W, strain HOG1, stronger effect = lower value
[77] = locus YLR221C, strain rsa3, stronger effect = lower value
[78] = locus YLR258W, strain gsy2, stronger effect = lower value
[79] = locus YLR262C, strain YPT6 (second series), stronger effect = lower value
[80] = locus YLR320W, strain mms22, stronger effect = lower value
[81] = locus YLR342W, strain FKS1, stronger effect = lower value
[82] = locus YLR357W, strain rsc2, stronger effect = lower value
[83] = locus YLR370C, strain arc18, stronger effect = lower value
[84] = locus YLR384C, strain iki3, stronger effect = lower value
[85] = locus YML120C, strain ndi1, stronger effect = lower value
[86] = locus YMR058W, strain fet3, stronger effect = lower value
[87] = locus YMR125W, strain sto1, stronger effect = lower value
[88] = locus YMR129W, stronger effect = lower value
[89] = locus YMR205C, strain PFK2, stronger effect = lower value
[90] = locus YMR231W, strain pep5, stronger effect = lower value
[91] = locus YNL071W, strain lat1, stronger effect = lower value
[92] = locus YNL183C, strain NPR1, stronger effect = lower value
[93] = locus YNL209W, strain ssb2, stronger effect = lower value
[94] = locus YNL248C, strain rpa49, stronger effect = lower value
[95] = locus YNL322C, strain KRE1 (second series), stronger effect = lower value
[96] = locus YNR049C, strain mso1, stronger effect = lower value
[97] = locus YOR001W, strain rrp6, stronger effect = lower value
[98] = locus YOR070C, strain gyp1, stronger effect = lower value
[99] = locus YOR080W, strain dia2, stronger effect = lower value
[100] = locus YOR083W, strain WHI5, stronger effect = lower value
[101] = locus YOR106W, strain vam3, stronger effect = lower value
[102] = locus YOR231W, strain MKK1, stronger effect = lower value
[103] = locus YOR265W, strain rbl2, stronger effect = lower value
[104] = locus YOR270C, strain vph1, stronger effect = lower value
[105] = locus YOR290C, strain snf2, stronger effect = lower value
[106] = locus YPL051W, strain arl3, stronger effect = lower value
[107] = locus YPL078C, strain atp4, stronger effect = lower value
[108] = locus YPL106C, strain sse1, stronger effect = lower value
[109] = locus YPL240C, strain hsp82, stronger effect = lower value
[110] = locus YPL256C, strain CLN2, stronger effect = lower value

Measured: normalized growth

CC(N)(Cc1ccc(O)c(O)c1)C(=O)O (stereo not drawn)
inactive: [1] 0.956 | [2] 0.961 and 1 | [4] 1.02 and 1.01 | [5] 1.01 | [6] 1.01 and 0.992 | [7] 0.862 | [8] 0.984 and 0.975 | [9] 1.01 | [10] 0.971 | [11] 1.01 and 1 | [12] 1.01 | [13] 1.01 | [14] 1.02 and 1.01 | [15] 1.01 and 0.993 | [16] 0.943
0.914 (active) and 0.963 (inactive): [3]

CC(N)(Cc1ccc(O)cc1)C(=O)O (stereo not drawn)
inactive: [1] 1.03 | [2] 0.969 and 1.01 | [3] 0.991 and 1.01 | locus YDR150W, strain NUM1, stronger effect = lower value 1 | [4] 1 and 1.03 | [5] 0.984 and 1 | [6] 1.02 | [7] 1.03 | [8] 1.02 | [9] 1.01 | locus YNL128W, strain TEP1, stronger effect = lower value 0.984 | [10] 0.998 and 1.02 | [11] 0.97 and 1.01 | [12] 0.975 and 0.984 | [13] 1.01 and 1 | [14] 1.03 | [15] 0.974 and 1 | [16] 1.01 and 1.02

C[C@](N)(Cc1ccc(O)cc1)C(=O)O
inactive: [17] 1 | [18] 0.999 | [19] 0.998 | [20] 0.993 | [21] 0.993 | [22] 0.996 | [23] 0.998 | [24] 1 | [25] 1 | [26] 1 | [27] 0.986 | [28] 1 | [29] 0.997 | [30] 0.99 | [31] 0.989 | [32] 0.991 | [33] 0.986 | [34] 1 | [35] 0.991 | [36] 0.991 | locus YDR195W, strain ref2 0.971 | [37] 0.996 | [38] 0.997 | [39] 0.995 | [40] 0.923 | [41] 1 | [42] 0.999 | [43] 0.992 | [44] 1 | [45] 0.993 | [46] 1 | [47] 0.983 | [48] 1 | [49] 0.994 | [50] 1.01 | [51] 0.992 | [52] 1.01 | [53] 0.999 | [54] 0.954 | [55] 0.997 | [56] 1.03 | [57] 1.04 | [58] 1.01 | [59] 0.998 | [60] 0.997 | [61] 1.05 | [62] 0.99 | [63] 1.01 | [64] 1 | [65] 0.999 | [66] 1 | [67] 0.999 | [68] 1.01 | [69] 1.01 | [70] 0.98 | [71] 0.992 | [72] 1.01 | [73] 0.996 | [74] 0.997 | [75] 1 | [76] 1.01 | [77] 0.997 | [78] 0.993 | [79] 1.01 | [80] 1.01 | [81] 0.998 | [82] 0.982 | [83] 1 | [84] 0.994 | [85] 1.03 | [86] 1 | [87] 0.995 | [88] 0.986 | [89] 0.984 | [90] 0.999 | [91] 1.01 | [92] 1.02 | [93] 1.01 | [94] 1.02 | [95] 0.986 | [96] 0.989 | [97] 1 | [98] 0.988 | [99] 0.99 | [100] 1.01 | [101] 1 | [102] 1.05 | [103] 0.999 | [104] 1.01 | [105] 0.926 | [106] 1.01 | [107] 1.01 | [108] 0.993 | [109] 1.01 | [110] 1.05

C[C@@](Cc1ccc(O)c(O)c1)(NN)C(=O)O
inactive: [2] 1.01 | [3] 1 | [4] 1.02 | [5] 1.06 | locus YMR307W, strain GAS1, stronger effect = lower value 0.997 | [11] 1.04 | [12] 0.993 | [13] 1.02 | [15] 0.978

CCOC(=O)C(C)(N)Cc1ccc(O)c(O)c1 (stereo not drawn)
active: [101] 0.859
inactive: [17] 0.967 | [18] 0.958 | [19] 0.965 | [20] 0.965 | [21] 0.984 | [22] 0.981 | [23] 0.967 | [24] 0.992 | [25] 0.993 | [26] 0.983 | [27] 0.971 | [28] 0.965 | [29] 0.989 | [30] 0.995 | [31] 0.986 | [32] 0.993 | [33] 0.982 | [34] 0.944 | [35] 0.956 | [36] 0.953 | locus YDR195W, strain ref2 0.985 | [37] 0.974 | [38] 0.921 | [39] 0.971 | [40] 0.964 | [41] 0.98 | [42] 0.983 | [43] 0.988 | [44] 0.952 | [45] 0.992 | [46] 0.968 | [47] 0.977 | [48] 0.976 | [49] 0.946 | [50] 0.945 | [51] 0.983 | [52] 0.958 | [53] 0.978 | [54] 0.951 | [55] 0.947 | [56] 1.08 | [57] 1.08 | [58] 0.989 | [59] 0.978 | [60] 0.973 | [61] 1.02 | [62] 0.95 | [63] 0.994 | [64] 0.986 | [65] 0.963 | [66] 0.985 | [67] 0.977 | [68] 1 | [69] 0.987 | [70] 0.971 | [71] 0.998 | [72] 0.974 | [73] 0.971 | [74] 0.962 | [75] 0.962 | [76] 1 | [77] 0.976 | [78] 0.986 | [79] 0.881 | [80] 0.988 | [81] 0.977 | [82] 0.969 | [83] 0.981 | [84] 0.958 | [85] 0.974 | [86] 0.946 | [87] 0.998 | [88] 0.997 | [89] 0.971 | [90] 0.972 | [91] 1 | [92] 0.987 | [93] 0.961 | [94] 0.984 | [95] 0.979 | [96] 0.972 | [97] 0.977 | [98] 0.978 | [99] 0.982 | [100] 0.983 | [102] 1.06 | [103] 0.969 | [104] 0.951 | [105] 0.946 | [106] 0.964 | [107] 0.984 | [108] 0.886 | [109] 0.975 | [110] 1.06
